Some test systems named below: SK-MEL-2 melanoma; EKVX NSCLC; SN12C renal; UO-31 renal; TK-10 renal; ACHN renal; CAKI-1 renal; A498 renal; CCRF-CEM leukemia; MOLT-4 leukemia; SR leukemia; RPMI-8226 leukemia; OVCAR-8 ovarian; OVCAR-5 ovarian; OVCAR-4 ovarian; IGROV1 ovarian; OVCAR-3 ovarian; HS 578T breast; SK-OV-3 ovarian; NCI/ADR-RES ovarian.
Assay in all cases: NCI-60 one-dose screen, 48 h (100 = growth as untreated, 0 = no growth, -100 = all killed)
What all share (conditions): 10 µM unless noted

This is part of a sample that, as a whole, favours compounds with a hit. Of some 83,000 tested, about 20% had one in any assay.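 Each cell line was grown in a 96-well plate and treated with one concentration of compound for 48 hours. Values below 10 were considered active.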 Unmarked numbers belong to inactive results. The source made the active and inactive calls.

`COc1cnc2c(c1)C(=O)c1c-2n(CCCN2CCCC2)c(=O)c2cc([N+](=O)[O-])ccc12`: the growth with SK-MEL-2 melanoma was 13.8%; with EKVX NSCLC, 21.7%; with SN12C renal, 8.36% (active); in the assay on UO-31 renal it was -96.3% (active); with TK-10 renal, 13.2%; with ACHN renal, -91.2% (active). The growth is -13.6% (active) with CAKI-1 renal; -97.9% (active) with A498 renal; -16.1% (active) with CCRF-CEM leukemia; 1.49% (active) with MOLT-4 leukemia; -1.06% (active) with SR leukemia; -34.1% (active) in the assay with RPMI-8226 leukemia. For the same molecule, the growth in the assay with OVCAR-8 ovarian is -37.2% (active); in the assay with OVCAR-5 ovarian it was -28.4% (active); in the assay with OVCAR-4 ovarian, 10.4%; with IGROV1 ovarian it was -5.7% (active); with OVCAR-3 ovarian, -72.4% (active); in the assay with HS 578T breast, 35.1%.

For the molecule `COc1cc(NCCCCN=C(N)NC(N)=NC(C)C)c2ncccc2c1`, the growth with SK-MEL-2 melanoma was 43.7%; in the assay with EKVX NSCLC it was 68%; in the assay with SN12C renal, 32.6%; in the assay with UO-31 renal it was 71.6%; in the assay with TK-10 renal, 90.4%; in the assay on ACHN renal it was 108%. Also, the growth in the assay on CAKI-1 renal was 116%; in the assay with A498 renal, 133%; in the assay with CCRF-CEM leukemia, 48.8%; with MOLT-4 leukemia, 54.1%; in the assay on SR leukemia it was 98.2%; in the assay with RPMI-8226 leukemia, 17.5%. The growth was 45.4% with OVCAR-8 ovarian; -9.62% (active) in the assay with OVCAR-4 ovarian; 100% in the assay on SK-OV-3 ovarian; -31.9% (active) in the assay with IGROV1 ovarian; -43.7% (active) with OVCAR-3 ovarian; 100% in the assay with HS 578T breast. In addition, the growth with NCI/ADR-RES ovarian was 109%.

With `CCCCCn1cnc2c(=S)nc[nH]c21`, the growth in the assay with SK-MEL-2 melanoma was 121%; with EKVX NSCLC, 108%; with SN12C renal it was 117%; with UO-31 renal, 99.1%; in the assay on TK-10 renal, 116%; in the assay with ACHN renal, 109%. For the same molecule, the growth was 115% with CAKI-1 renal; 107% with A498 renal; 97.1% with CCRF-CEM leukemia; 104% in the assay with MOLT-4 leukemia; 112% in the assay on SR leukemia; 81.9% in the assay on RPMI-8226 leukemia. For the same molecule, the growth in the assay on OVCAR-8 ovarian is 118%; in the assay with OVCAR-5 ovarian it was 121%; with OVCAR-4 ovarian it was 86.5%; with SK-OV-3 ovarian, 98.7%; with IGROV1 ovarian, 116%; in the assay on HS 578T breast, 101%. Moreover, the growth with NCI/ADR-RES ovarian is 113%.

On to `C/C=C/C(N)=O`, for which the growth was 119% in the assay with SK-MEL-2 melanoma; 95.9% in the assay with EKVX NSCLC; 106% with SN12C renal; 91.7% in the assay on UO-31 renal; 105% in the assay with TK-10 renal; 96.8% with ACHN renal. Also, the growth with CAKI-1 renal was 98%; in the assay with A498 renal, 108%; in the assay with CCRF-CEM leukemia, 35.6%; in the assay with MOLT-4 leukemia, 96.2%; with SR leukemia, 92%; with RPMI-8226 leukemia it was 109%. The growth is 106% in the assay with OVCAR-8 ovarian; 107% in the assay with OVCAR-4 ovarian; 110% with SK-OV-3 ovarian; 106% in the assay on IGROV1 ovarian; 99% in the assay on OVCAR-3 ovarian; 99.9% in the assay with HS 578T breast. In addition, the growth in the assay on NCI/ADR-RES ovarian was 106%.

With `CCN(CC)CC#CCOC(=O)[C@]1(C)CCC[C@@]2(C)[C@H]1CC(C=O)=C1C=C(C(C)C)CC[C@@H]12`, the growth is 88% in the assay with SK-MEL-2 melanoma; 77.8% with EKVX NSCLC; 77.6% with SN12C renal; 52.6% in the assay with UO-31 renal; 77.1% in the assay on TK-10 renal; 86.9% in the assay with ACHN renal. The growth in the assay with CAKI-1 renal is 101%; with A498 renal it was 69.7%; with CCRF-CEM leukemia it was 50.4%; in the assay with MOLT-4 leukemia, 50.1%; in the assay on SR leukemia it was 20.1%; in the assay on RPMI-8226 leukemia, 27.8%. For the same molecule, the growth with OVCAR-8 ovarian was 73.5%; with OVCAR-5 ovarian, 82.7%; with OVCAR-4 ovarian it was 69.5%; with IGROV1 ovarian, 63.2%; with OVCAR-3 ovarian, 69.1%; with HS 578T breast, 67.1%. Moreover, the growth in the assay on NCI/ADR-RES ovarian is 70.9%.

Consider `O=C(O)c1ccc2c(c1Sc1ccccc1)C(=O)c1ccccc1C2=O`, for which the growth in the assay with SK-MEL-2 melanoma was 90.5%; in the assay on EKVX NSCLC, 36.1%; in the assay on SN12C renal, 96.6%; with UO-31 renal, 77%; with TK-10 renal, 86.5%; with ACHN renal, 95.3%. For the same molecule, the growth in the assay on CAKI-1 renal was 84.4%; in the assay with A498 renal, 114%; in the assay on CCRF-CEM leukemia, 91.9%; in the assay on MOLT-4 leukemia, 113%; in the assay on SR leukemia, 95.6%; with RPMI-8226 leukemia, 106%. Further, the growth is 105% in the assay on OVCAR-8 ovarian; 101% in the assay with OVCAR-5 ovarian; 92.9% with OVCAR-4 ovarian; 92.2% in the assay on IGROV1 ovarian; 89.6% in the assay on OVCAR-3 ovarian; 114% in the assay with HS 578T breast. In addition, the growth with NCI/ADR-RES ovarian was 105%.

As to `CN(CC(=O)N(Cc1ccc(C2CCCCC2)cc1)c1ccc(C(=O)NO)cc1)S(=O)(=O)c1c(F)c(F)c(F)c(F)c1F`, the growth with SK-MEL-2 melanoma was 81.2%; in the assay with EKVX NSCLC it was 106%; in the assay on SN12C renal it was 86.1%; in the assay with UO-31 renal it was 69.1%; in the assay on TK-10 renal, 87.4%; in the assay with ACHN renal, 79.6%. The growth in the assay with CAKI-1 renal is 87.4%; in the assay with A498 renal, 95.7%; in the assay with CCRF-CEM leukemia, 41.9%; with MOLT-4 leukemia, 39.2%; in the assay on SR leukemia it was -4.55% (active); in the assay on RPMI-8226 leukemia, 62.8%. Also, the growth in the assay with OVCAR-8 ovarian was 49.8%; in the assay with OVCAR-5 ovarian, 104%; with OVCAR-4 ovarian, 84.4%; in the assay with SK-OV-3 ovarian, 111%; with IGROV1 ovarian, 28.6%; with HS 578T breast, 91.6%. Besides, in the assay with NCI/ADR-RES ovarian, the growth was 90.2%.

As for `O=C(Nc1ccc(CN2CCOCC2)cc1)c1[nH]ncc1Nc1ncnc2sccc12`, the growth with SK-MEL-2 melanoma was 2.93% (active); in the assay on EKVX NSCLC it was 13.4%; in the assay with SN12C renal it was 10.4%; with UO-31 renal it was 8.4% (active); with TK-10 renal, 8.06% (active); with ACHN renal, 2.49% (active). Besides, the growth was 13.2% in the assay on CAKI-1 renal; -36.8% (active) in the assay with A498 renal; 5.37% (active) in the assay with CCRF-CEM leukemia; -2.6% (active) in the assay on MOLT-4 leukemia; -4.39% (active) in the assay with SR leukemia; -3.98% (active) with RPMI-8226 leukemia. The growth in the assay on OVCAR-8 ovarian is 11.6%; in the assay on OVCAR-5 ovarian, 16.1%; with OVCAR-4 ovarian, 13.6%; in the assay on IGROV1 ovarian, 16.7%; with OVCAR-3 ovarian, -15.7% (active); in the assay on HS 578T breast, -2.92% (active).

(Values after PubChem BioAssay (NCI).)
